# Results: PubChem BioAssay (EPA / NIEHS)
# Active and inactive are the calls of the source. How the source made its calls: active means hit-call score of the fitted dose curve at least 0.9, where 1 is the maximum; inactive means score below 0.9.
# Experiments:
# [1] = ATG_CRE_CIS: Attagene CIS-FACTORIAL HepG2 Assay for human cAMP Responsive Element (CRE) binding protein 3 (AID 2282926); conditions: HepG2 CRE cis-reporter, Attagene multiplexed mRNA; actives raise or lower the signal
# In short: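 Human liver HepG2, transient MRTU transfection, 24 h compound exposure. Total RNA → oligo(dT) RT → PCR → 6-FAM primer extension → HpaI cut → CE. Activity called both directions vs DMSO.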
# [2] = target: CCAAT/enhancer-binding protein beta (Homo sapiens) (UniProt P17676); assay: ATG_C_EBP_CIS: Attagene CIS-FACTORIAL HepG2 Assay for human CCAAT/Enhancer Binding Protein (C/EBP) beta (AID 2282927); conditions: HepG2 Attagene cis-factorial transcription factor reporter; actives raise or lower the signal
# In short: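 RT-PCR/capillary electrophoresis fluorescence of reporter mRNA, 24 h post-dose, in HepG2 cells carrying transfected cis-promoter reporter units. Bidirectional curve fitting against DMSO baseline captures gain or loss of signal.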
# [3] = ATG_CMV_CIS: Attagene CIS-FACTORIAL HepG2 Assay for human CMV (Internal Marker) (AID 2282928); conditions: HepG2 CMV promoter reporter, transcription factor profiling; actives raise or lower the signal;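 further: endpoint acts as a background internal control marker rather than a target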
# In short: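 HepG2 cells transiently transfected with multiple cis-regulated reporter units; 24 h compound exposure. Reporter mRNA quantified by RT-PCR, 6-FAM primer-extension labeling, HpaI digestion and capillary electrophoresis; bidirectional fitting against DMSO baseline.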
# [4] = ATG_DR4_LXR_CIS: Attagene CIS-FACTORIAL HepG2 Assay for human Liver X Receptor (LXR), DR4 submotif (AID 2282929); conditions: HepG2 Attagene DR4 cis-reporter, mRNA transcription; actives raise or lower the signal
# In short: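 HepG2, transient MRTU transfection, cis-element (DR4) promoter; 24 h compound exposure; total RNA → oligo(dT) RT → PCR → 6-FAM primer extension → HpaI cut → CE. Gain/loss vs DMSO, bidirectional fit.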
# [5] = target: Aryl hydrocarbon receptor (Homo sapiens) (UniProt P35869); assay: ATG_Ahr_CIS: Attagene CIS-FACTORIAL HepG2 Assay for human Aryl Hydrocarbon Receptor (Ahr) (AID 2282930); conditions: HepG2 AhR cis-factorial reporter transcription; actives raise or lower the signal
# In short: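 HepG2 cells transiently transfected with cis-element-driven multiplexed reporter transcription units; endogenous transcription factor activity measured as reporter mRNA 24 h after dosing. RT-PCR, 6-FAM labelling, HpaI digestion, capillary electrophoresis; bidirectional fitting versus DMSO baseline.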
# [6] = ATG_AP_1_CIS: Attagene CIS-FACTORIAL HepG2 Assay for human Activator Protein 1 (AP-1) (AID 2282931); conditions: HepG2 Attagene cis-factorial AP-1 reporter mRNA; actives raise or lower the signal
# In short: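 Transient MRTU transfection of HepG2 → 24 h chemical treatment → RNA isolation, RT-PCR, 6-FAM labelling, HpaI digest → capillary electrophoresis. Fit: bidirectional, DMSO negative control.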
# [7] = ATG_AP_2_CIS: Attagene CIS-FACTORIAL HepG2 Assay for human Activator Protein 2 (AP-2) (AID 2282932); conditions: HepG2 AP-2 cis-reporter, Attagene transcription factor profiling; actives raise or lower the signal
# In short: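 HepG2 cells were transiently transfected with multiple cis-promoter reporter transcription units and dosed for 24 h. Reporter mRNA was measured by RT-PCR with capillary electrophoresis fluorescence; bidirectional fits relative to DMSO baseline.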
# [8] = ATG_BRE_CIS: Attagene CIS-FACTORIAL HepG2 Assay for human Bone Morphogenetic Protein (BMP) Response Element (BRE) (AID 2282933); conditions: HepG2 BMP response element reporter, Attagene transcription factor profiling; actives raise or lower the signal
# In short: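 Transient MRTU transfection of human HepG2 liver cells; 24 h compound treatment; total RNA isolated, reverse-transcribed, PCR-amplified, 6-FAM labelled, HpaI-cut, capillary electrophoresis. DMSO = negative control/baseline, bidirectional fit.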
# [9] = target: Retinoic acid receptor alpha (Homo sapiens) (UniProt P10276); assay: ATG_DR5_RAR_CIS: Attagene CIS-FACTORIAL HepG2 Assay for human Retinoic Acid Receptor Alpha (RARE), DR5 submotif (AID 2282934); conditions: HepG2 Attagene cis-factorial RARE DR5 reporter, mRNA; actives raise or lower the signal
# In short: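 HepG2 cells transiently transfected with multiplexed reporter units under cis (DR5 RARE) promoters, so endogenous transcription factor activity is measured. After 24 h compound exposure, reporter mRNA is quantified by RT-PCR with fluorescent labelling and capillary electrophoresis; bidirectional fitting versus DMSO.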
# [10] = target: Transcription factor E2F1 (Homo sapiens) (UniProt Q01094); assay: ATG_E2F_CIS: Attagene CIS-FACTORIAL HepG2 Assay for human E2F Transcription Factor 1 (AID 2282935); conditions: HepG2 Attagene cis-reporter, E2F reporter RNA transcripts; actives raise or lower the signal
# In short: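 HepG2 cells transiently transfected with multiplexed cis-element reporter units, dosed for 24 h. Reporter mRNA measured by RT-PCR, 6-FAM primer-extension labeling, HpaI digestion and capillary electrophoresis; bidirectional fit versus DMSO baseline.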
# [11] = ATG_E_Box_CIS: Attagene CIS-FACTORIAL HepG2 Assay for human Enhancer Box (E-box) (AID 2282936); conditions: HepG2 E-box cis-reporter transcription, actives raise or lower the signal
# In short: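 HepG2 cells transiently transfected with multiplexed cis-element reporter units sensing endogenous transcription factor activity; 24 h compound exposure. Reporter mRNA measured by RT-PCR, 6-FAM primer extension, HpaI digestion and capillary electrophoresis; bidirectional fit versus DMSO.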
# [12] = ATG_M_61_CIS: Attagene CIS-FACTORIAL HepG2 Assay for M61 Transcription Factor (Internal Marker) (AID 2282937); conditions: HepG2 Attagene CIS-FACTORIAL M61 internal marker reporter; actives raise or lower the signal
# In short: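 Human liver HepG2, transient MRTU transfection (cis promoter elements), 24 h compound. Total RNA → oligo(dT) RT → PCR → FAM label → HpaI → CE. Internal background marker; bidirectional fitting, DMSO = baseline.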
# [13] = ATG_EGR_CIS: Attagene CIS-FACTORIAL HepG2 Assay for human Early Growth Response 1 (EGR1) (AID 2282938); conditions: HepG2 Attagene CIS-FACTORIAL EGR reporter mRNA; actives raise or lower the signal
# In short: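 Transient transfection of human HepG2 with multiple cis-regulated reporter units, chemical exposure 24 h, total RNA isolated. Reverse transcription, PCR, fluorescent labelling and capillary electrophoresis quantify reporter transcripts; activity fitted bidirectionally against DMSO.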
# [14] = ATG_M_19_CIS: Attagene CIS-FACTORIAL HepG2 Assay for M19 Transcription Factor (Internal Marker) (AID 2282939); conditions: HepG2 Attagene CIS-FACTORIAL M19 internal marker reporter; actives raise or lower the signal
# In short: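 Transfect HepG2 with MRTU reporter library → dose chemical, 24 h → isolate total RNA, reverse-transcribe with oligo(dT) → PCR, 6-FAM label, HpaI cut (2 h, 37 C) → capillary electrophoresis. Bidirectional fit vs DMSO.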
# [15] = ATG_ERE_CIS: Attagene CIS-FACTORIAL HepG2 Assay for Estrogen Response Element (ERE) (AID 2282940); conditions: HepG2 ERE cis-reporter, Attagene RNA transcript; actives raise or lower the signal
# In short: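 Transient MRTU transfection of human HepG2; cis-element promoters; 24 h dosing; total RNA → RT (oligo dT) → PCR → 6-FAM primer extension → HpaI digest → CE fluorescence. Bidirectional fit, DMSO baseline.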
# [16] = ATG_Ets_CIS: Attagene CIS-FACTORIAL HepG2 Assay for human Erythroblast Transformation Specific (ETS) (AID 2282941); conditions: HepG2 ETS cis-reporter transcription, actives raise or lower the signal
# In short: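 HepG2 cells transiently transfected with cis-promoter reporter transcription units were dosed for 24 h; reporter mRNA was measured by RT-PCR, 6-FAM primer extension, HpaI digestion and capillary electrophoresis, with bidirectional fitting against DMSO baseline.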
# [17] = target: Hepatocyte nuclear factor 3-beta (Homo sapiens) (UniProt Q9Y261); assay: ATG_FoxA2_CIS: Attagene CIS-FACTORIAL HepG2 Assay for human Forkhead box A2 (FOXA2) (AID 2282942); conditions: HepG2 cis-reporter transcription factor activity, 24 h; actives raise or lower the signal
# In short: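 Transient MRTU transfection of HepG2 liver cells; 24 h treatment; total RNA → oligo(dT) RT → PCR → FAM primer extension → HpaI cut → CE. Bidirectional fit vs DMSO.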
# [18] = ATG_FoxO_CIS: Attagene CIS-FACTORIAL HepG2 Assay for human Forkhead box O (FoxO) (AID 2282943); conditions: HepG2 Attagene cis-reporter, FoxO element, mRNA; actives raise or lower the signal
# In short: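 HepG2 cells transiently transfected with cis-promoter-driven multiple reporter transcription units; 24 h after chemical dosing, reporter mRNA quantified by RT-PCR, fluorescent primer extension, HpaI digestion and capillary electrophoresis. Bidirectional fitting versus DMSO baseline.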
# [19] = ATG_GATA_CIS: Attagene CIS-FACTORIAL HepG2 Assay for human GATA Binding Protein (AID 2282944); conditions: HepG2 GATA cis-element reporter, Attagene multiplex mRNA; actives raise or lower the signal
# In short: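 Transient MRTU transfection, HepG2, 24 h compound exposure. Total RNA → oligo(dT) RT → PCR → 6-FAM primer extension → HpaI cut → CE. Bidirectional fit vs DMSO.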
# [20] = ATG_GLI_CIS: Attagene CIS-FACTORIAL HepG2 Assay for human Zinc Finger Protein GLI1 (AID 2282945); conditions: HepG2, Attagene cis-factorial reporter mRNA, GLI element; actives raise or lower the signal
# In short: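 HepG2 cells transiently transfected with cis-promoter multiplexed reporter units report endogenous transcription factor activity. After 24 h chemical exposure, reporter mRNA was quantified by RT-PCR, 6-FAM labelling, HpaI digestion and capillary electrophoresis, with bidirectional fitting against DMSO.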
# Chain of Transcription factor E2F1 (Homo sapiens) (Q01094 whole entry, looked up): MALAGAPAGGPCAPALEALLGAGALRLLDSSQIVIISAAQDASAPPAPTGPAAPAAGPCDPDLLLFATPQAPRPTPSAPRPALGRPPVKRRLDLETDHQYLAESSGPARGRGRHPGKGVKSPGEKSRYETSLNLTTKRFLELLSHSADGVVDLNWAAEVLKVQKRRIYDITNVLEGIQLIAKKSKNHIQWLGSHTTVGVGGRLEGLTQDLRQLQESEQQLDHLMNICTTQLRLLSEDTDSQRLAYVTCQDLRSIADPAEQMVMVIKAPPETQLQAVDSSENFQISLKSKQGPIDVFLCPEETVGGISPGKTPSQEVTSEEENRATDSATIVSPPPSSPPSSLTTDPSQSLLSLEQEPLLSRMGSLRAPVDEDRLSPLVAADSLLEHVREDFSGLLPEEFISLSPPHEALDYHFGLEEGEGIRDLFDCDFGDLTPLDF
# Chain of Aryl hydrocarbon receptor (Homo sapiens) (P35869 whole entry, looked up): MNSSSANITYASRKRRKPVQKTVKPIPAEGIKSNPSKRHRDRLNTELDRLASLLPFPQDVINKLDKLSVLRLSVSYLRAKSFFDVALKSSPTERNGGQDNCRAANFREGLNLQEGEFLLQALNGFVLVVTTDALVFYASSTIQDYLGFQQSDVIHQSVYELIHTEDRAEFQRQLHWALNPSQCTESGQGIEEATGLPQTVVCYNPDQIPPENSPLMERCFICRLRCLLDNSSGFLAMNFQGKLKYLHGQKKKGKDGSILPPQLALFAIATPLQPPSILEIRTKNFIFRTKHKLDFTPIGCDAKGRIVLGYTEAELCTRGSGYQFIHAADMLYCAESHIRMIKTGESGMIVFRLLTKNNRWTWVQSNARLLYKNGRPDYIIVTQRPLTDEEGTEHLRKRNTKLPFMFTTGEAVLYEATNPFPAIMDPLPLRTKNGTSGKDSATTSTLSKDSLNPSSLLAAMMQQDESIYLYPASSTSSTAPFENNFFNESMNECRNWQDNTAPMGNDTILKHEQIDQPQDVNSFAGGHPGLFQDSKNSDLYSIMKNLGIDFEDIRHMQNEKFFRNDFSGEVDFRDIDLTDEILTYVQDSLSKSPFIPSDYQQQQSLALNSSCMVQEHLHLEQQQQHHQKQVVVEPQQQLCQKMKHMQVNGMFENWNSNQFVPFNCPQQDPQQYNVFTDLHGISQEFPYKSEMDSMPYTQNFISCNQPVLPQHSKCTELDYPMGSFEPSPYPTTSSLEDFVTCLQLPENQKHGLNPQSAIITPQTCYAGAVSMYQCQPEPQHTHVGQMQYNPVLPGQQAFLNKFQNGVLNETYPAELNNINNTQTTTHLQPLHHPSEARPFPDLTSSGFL
# Chain of CCAAT/enhancer-binding protein beta (Homo sapiens) (P17676 whole entry, looked up): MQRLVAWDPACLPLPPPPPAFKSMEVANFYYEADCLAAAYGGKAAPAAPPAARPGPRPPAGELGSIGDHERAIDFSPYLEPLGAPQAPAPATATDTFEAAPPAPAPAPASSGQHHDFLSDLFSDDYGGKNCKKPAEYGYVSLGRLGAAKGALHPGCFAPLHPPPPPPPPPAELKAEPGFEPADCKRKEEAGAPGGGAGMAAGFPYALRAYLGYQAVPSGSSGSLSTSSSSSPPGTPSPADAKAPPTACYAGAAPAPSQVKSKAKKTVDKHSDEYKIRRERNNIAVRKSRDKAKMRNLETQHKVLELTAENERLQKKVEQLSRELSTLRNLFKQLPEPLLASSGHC
# Chain of Retinoic acid receptor alpha (Homo sapiens) (P10276 whole entry, looked up): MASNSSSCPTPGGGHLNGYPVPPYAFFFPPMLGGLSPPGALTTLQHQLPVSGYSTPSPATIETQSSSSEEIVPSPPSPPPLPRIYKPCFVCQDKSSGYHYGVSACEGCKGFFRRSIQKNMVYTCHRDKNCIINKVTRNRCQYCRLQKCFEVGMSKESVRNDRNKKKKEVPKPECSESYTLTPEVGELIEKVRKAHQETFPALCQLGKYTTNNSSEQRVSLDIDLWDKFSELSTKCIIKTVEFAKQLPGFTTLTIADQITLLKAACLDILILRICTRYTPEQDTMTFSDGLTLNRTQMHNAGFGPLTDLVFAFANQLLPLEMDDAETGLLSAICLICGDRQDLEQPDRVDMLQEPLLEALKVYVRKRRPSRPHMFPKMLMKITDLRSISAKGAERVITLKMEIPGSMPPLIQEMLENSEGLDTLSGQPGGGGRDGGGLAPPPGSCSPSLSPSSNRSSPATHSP
# Chain of Hepatocyte nuclear factor 3-beta (Homo sapiens) (Q9Y261 whole entry, looked up): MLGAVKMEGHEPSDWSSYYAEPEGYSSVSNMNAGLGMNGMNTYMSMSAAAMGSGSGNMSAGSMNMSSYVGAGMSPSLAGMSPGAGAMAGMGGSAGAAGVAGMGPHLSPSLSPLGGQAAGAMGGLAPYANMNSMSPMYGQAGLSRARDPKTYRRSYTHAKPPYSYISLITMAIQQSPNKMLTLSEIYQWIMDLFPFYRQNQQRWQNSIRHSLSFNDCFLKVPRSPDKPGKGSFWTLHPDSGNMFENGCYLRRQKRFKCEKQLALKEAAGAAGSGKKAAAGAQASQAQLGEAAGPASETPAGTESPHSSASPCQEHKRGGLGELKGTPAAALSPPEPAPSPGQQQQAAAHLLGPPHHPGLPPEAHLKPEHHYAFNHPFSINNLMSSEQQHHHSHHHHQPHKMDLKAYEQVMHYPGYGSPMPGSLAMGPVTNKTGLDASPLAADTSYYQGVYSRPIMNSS
structure (smiles),measurement,setting,value
COC(=O)c1c(C)cc(O)c(C)c1O,outcome,[1],inactive
same,outcome,[2],inactive
same,outcome,[3],inactive
same,outcome,[4],inactive
same,outcome,[5],inactive
same,outcome,[6],inactive
same,outcome,[7],inactive
same,outcome,[8],inactive
same,outcome,[9],inactive
same,outcome,[10],inactive
same,outcome,[11],inactive
same,outcome,[12],inactive
same,outcome,[13],inactive
same,outcome,[14],inactive
same,outcome,[15],inactive
same,outcome,[16],inactive
same,outcome,[17],inactive
same,outcome,[18],inactive
same,outcome,[19],inactive
same,outcome,[20],inactive
O=C1C(N(CO)C(=O)NCO)N(CO)C(=O)N1CO (stereo not drawn),outcome,[1],inactive
same,outcome,[2],inactive
same,outcome,[3],inactive
same,outcome,[4],inactive
same,outcome,[5],inactive
same,outcome,[6],inactive
same,outcome,[7],inactive
same,outcome,[8],inactive
same,outcome,[9],inactive
same,outcome,[10],inactive
same,outcome,[11],inactive
same,outcome,[12],inactive
same,outcome,[13],inactive
same,outcome,[14],inactive
same,outcome,[15],inactive
same,outcome,[16],inactive
same,outcome,[17],inactive
same,outcome,[18],inactive
same,outcome,[19],inactive
same,outcome,[20],inactive
c1ccc(CCCc2ccncc2)cc1,outcome,[1],inactive
same,outcome,[2],inactive
same,AC50,[3],43.2 µM (active)
same,outcome,[4],inactive
same,outcome,[5],inactive
same,AC50,[6],37.7 µM (active)
same,AC50,[7],100 µM (active)
same,AC50,[8],93.3 µM (active)
same,outcome,[9],inactive
same,outcome,[10],inactive
same,outcome,[11],inactive
same,outcome,[12],inactive
same,outcome,[13],inactive
same,outcome,[14],inactive
same,outcome,[15],inactive
same,AC50,[16],155 µM (active)
same,outcome,[18],inactive
same,outcome,[19],inactive
same,outcome,[20],inactive
CCCCCCCC(C)=O,outcome,[1],inactive
same,outcome,[2],inactive
same,outcome,[3],inactive
same,outcome,[4],inactive
same,outcome,[5],inactive
same,outcome,[6],inactive
same,outcome,[7],inactive
same,outcome,[8],inactive
same,outcome,[9],inactive
same,outcome,[10],inactive
same,outcome,[11],inactive
same,outcome,[12],inactive
same,outcome,[13],inactive
same,outcome,[14],inactive
same,outcome,[15],inactive
same,outcome,[16],inactive
same,outcome,[17],inactive
same,outcome,[18],inactive
same,outcome,[19],inactive
same,outcome,[20],inactive
C=C1[C@H]2CC[C@@H]3[C@H]2C(C)(C)CCC[C@]13C,outcome,[1],inactive
same,outcome,[2],inactive
same,AC50,[3],100 µM (active)
same,outcome,[4],inactive
same,outcome,[5],inactive
same,outcome,[6],inactive
same,outcome,[7],inactive
same,outcome,[8],inactive
same,outcome,[9],inactive
same,outcome,[10],inactive
same,outcome,[11],inactive
same,outcome,[12],inactive
same,outcome,[13],inactive
same,outcome,[14],inactive
same,outcome,[15],inactive
same,outcome,[16],inactive
same,outcome,[17],inactive
same,outcome,[18],inactive
same,outcome,[20],inactive
